Measured values as given in ChEMBL document CHEMBL1961873, “Compounds: GSK PKIS; Assays: Nanosyn kinase panel” (2012).

Key:
[1] = biological target: Mitogen-activated protein kinase 3 (Homo sapiens) (UniProt P27361); details: at 1 µM;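 also: values are mean percent inhibition of MAPK3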
[2] = biological target: SRSF protein kinase 3 (Homo sapiens) (UniProt Q9UPE1); details: at 0.1 µM
[3] = biological target: SRSF protein kinase 3 (Homo sapiens) (UniProt Q9UPE1); details: at 1 µM
[4] = biological target: Mitogen-activated protein kinase 14 (Homo sapiens) (UniProt Q16539); details: at 0.1 µM
[5] = biological target: Mitogen-activated protein kinase 14 (Homo sapiens) (UniProt Q16539); details: at 1 µM
[6] = biological target: Mitogen-activated protein kinase 11 (Homo sapiens) (UniProt Q15759); details: at 0.1 µM
[7] = biological target: Mitogen-activated protein kinase 11 (Homo sapiens) (UniProt Q15759); details: at 1 µM
[8] = biological target: T1, Mitogen-activated protein kinase 13 (Homo sapiens) (UniProt O15264); details: at 0.1 µM
T1 sequence (whole entry): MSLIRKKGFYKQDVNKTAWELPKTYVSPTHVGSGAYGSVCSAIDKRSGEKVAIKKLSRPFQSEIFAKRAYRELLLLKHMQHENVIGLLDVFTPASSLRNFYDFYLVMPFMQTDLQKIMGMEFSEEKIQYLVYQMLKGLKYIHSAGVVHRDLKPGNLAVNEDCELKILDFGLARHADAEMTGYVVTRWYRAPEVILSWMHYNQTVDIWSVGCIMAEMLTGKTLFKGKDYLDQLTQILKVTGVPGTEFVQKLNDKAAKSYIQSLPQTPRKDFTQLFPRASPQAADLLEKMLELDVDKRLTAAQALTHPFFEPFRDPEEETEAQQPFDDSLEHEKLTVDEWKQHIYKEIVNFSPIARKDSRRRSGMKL

[9] = biological target: T1, Mitogen-activated protein kinase 13 (Homo sapiens); details: at 1 µM
[10] = biological target: T2, Mitogen-activated protein kinase 12 (Homo sapiens) (UniProt P53778); details: at 0.1 µM
T2 sequence (whole entry): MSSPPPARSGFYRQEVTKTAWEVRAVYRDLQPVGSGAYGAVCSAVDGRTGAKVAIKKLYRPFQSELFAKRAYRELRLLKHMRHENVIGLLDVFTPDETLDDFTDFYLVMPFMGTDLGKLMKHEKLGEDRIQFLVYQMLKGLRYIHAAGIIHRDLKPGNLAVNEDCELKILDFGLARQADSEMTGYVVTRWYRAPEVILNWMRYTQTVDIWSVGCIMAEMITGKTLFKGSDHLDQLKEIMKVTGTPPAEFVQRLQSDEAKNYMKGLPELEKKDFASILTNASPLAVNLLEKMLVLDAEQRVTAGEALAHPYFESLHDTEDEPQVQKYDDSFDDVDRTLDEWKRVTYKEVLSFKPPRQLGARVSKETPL

[11] = biological target: T2, Mitogen-activated protein kinase 12 (Homo sapiens); details: at 1 µM
[12] = biological target: SRSF protein kinase 1 (Homo sapiens) (UniProt Q96SB4); details: at 0.1 µM
[13] = biological target: SRSF protein kinase 1 (Homo sapiens) (UniProt Q96SB4); details: at 1 µM
[14] = biological target: Phosphatidylinositol 4,5-bisphosphate 3-kinase catalytic subunit alpha isoform (Homo sapiens) (UniProt P42336); details: at 0.1 µM
[15] = biological target: Phosphatidylinositol 4,5-bisphosphate 3-kinase catalytic subunit alpha isoform (Homo sapiens) (UniProt P42336); details: at 1 µM
[16] = biological target: T3, Phosphatidylinositol 4,5-bisphosphate 3-kinase catalytic subunit delta isoform (Homo sapiens) (UniProt O00329); details: at 0.1 µM
T3 sequence (whole entry): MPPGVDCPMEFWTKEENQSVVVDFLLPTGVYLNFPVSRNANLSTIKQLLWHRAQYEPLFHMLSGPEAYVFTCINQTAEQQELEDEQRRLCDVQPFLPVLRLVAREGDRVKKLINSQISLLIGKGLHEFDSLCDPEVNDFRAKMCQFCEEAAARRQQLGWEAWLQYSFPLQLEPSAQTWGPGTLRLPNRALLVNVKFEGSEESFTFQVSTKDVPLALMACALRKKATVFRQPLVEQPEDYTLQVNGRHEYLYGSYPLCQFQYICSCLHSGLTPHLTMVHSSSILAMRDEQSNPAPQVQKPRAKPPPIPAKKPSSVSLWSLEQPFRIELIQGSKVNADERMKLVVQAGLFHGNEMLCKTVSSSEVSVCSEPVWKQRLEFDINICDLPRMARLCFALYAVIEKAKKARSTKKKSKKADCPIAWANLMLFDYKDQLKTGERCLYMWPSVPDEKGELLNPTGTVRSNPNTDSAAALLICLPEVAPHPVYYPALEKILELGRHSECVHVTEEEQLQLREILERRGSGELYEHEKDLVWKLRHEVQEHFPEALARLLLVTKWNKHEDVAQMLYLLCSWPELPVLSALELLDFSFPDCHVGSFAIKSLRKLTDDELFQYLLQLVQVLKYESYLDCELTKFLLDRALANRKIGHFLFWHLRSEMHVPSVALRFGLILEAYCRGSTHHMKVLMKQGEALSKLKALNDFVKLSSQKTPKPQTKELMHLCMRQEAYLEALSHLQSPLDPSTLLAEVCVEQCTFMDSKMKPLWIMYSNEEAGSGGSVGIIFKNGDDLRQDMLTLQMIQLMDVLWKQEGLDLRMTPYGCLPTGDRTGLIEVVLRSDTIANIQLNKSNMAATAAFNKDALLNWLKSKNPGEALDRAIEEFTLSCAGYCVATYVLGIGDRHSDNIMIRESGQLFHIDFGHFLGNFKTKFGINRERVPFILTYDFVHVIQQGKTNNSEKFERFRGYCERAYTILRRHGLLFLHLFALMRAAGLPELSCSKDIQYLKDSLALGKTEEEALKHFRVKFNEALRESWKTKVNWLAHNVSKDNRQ

[17] = biological target: T3, Phosphatidylinositol 4,5-bisphosphate 3-kinase catalytic subunit delta isoform (Homo sapiens); details: at 1 µM
[18] = biological target: Phosphatidylinositol 4-kinase beta (Homo sapiens) (UniProt Q9UBF8); details: at 0.1 µM
[19] = biological target: Phosphatidylinositol 4-kinase beta (Homo sapiens) (UniProt Q9UBF8); details: at 1 µM
[20] = biological target: Sphingosine kinase 1 (Homo sapiens) (UniProt Q9NYA1); details: at 0.1 µM;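 also: mean percent inhibition of SPHK1 activity, measured within the GSK PKIS screening panel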
Sequence of Sphingosine kinase 1 (Homo sapiens) (Q9NYA1 whole entry): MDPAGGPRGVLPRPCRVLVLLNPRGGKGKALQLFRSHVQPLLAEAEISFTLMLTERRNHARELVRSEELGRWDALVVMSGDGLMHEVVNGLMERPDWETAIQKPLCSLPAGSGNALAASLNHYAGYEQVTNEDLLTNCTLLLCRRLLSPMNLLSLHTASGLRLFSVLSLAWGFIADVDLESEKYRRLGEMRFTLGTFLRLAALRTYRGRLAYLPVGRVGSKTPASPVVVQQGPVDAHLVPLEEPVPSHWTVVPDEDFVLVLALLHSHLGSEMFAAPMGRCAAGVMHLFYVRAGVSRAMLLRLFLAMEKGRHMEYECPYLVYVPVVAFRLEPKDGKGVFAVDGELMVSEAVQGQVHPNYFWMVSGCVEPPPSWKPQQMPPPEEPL

Sequence of SRSF protein kinase 1 (Homo sapiens) (Q96SB4 whole entry, canonical isoform): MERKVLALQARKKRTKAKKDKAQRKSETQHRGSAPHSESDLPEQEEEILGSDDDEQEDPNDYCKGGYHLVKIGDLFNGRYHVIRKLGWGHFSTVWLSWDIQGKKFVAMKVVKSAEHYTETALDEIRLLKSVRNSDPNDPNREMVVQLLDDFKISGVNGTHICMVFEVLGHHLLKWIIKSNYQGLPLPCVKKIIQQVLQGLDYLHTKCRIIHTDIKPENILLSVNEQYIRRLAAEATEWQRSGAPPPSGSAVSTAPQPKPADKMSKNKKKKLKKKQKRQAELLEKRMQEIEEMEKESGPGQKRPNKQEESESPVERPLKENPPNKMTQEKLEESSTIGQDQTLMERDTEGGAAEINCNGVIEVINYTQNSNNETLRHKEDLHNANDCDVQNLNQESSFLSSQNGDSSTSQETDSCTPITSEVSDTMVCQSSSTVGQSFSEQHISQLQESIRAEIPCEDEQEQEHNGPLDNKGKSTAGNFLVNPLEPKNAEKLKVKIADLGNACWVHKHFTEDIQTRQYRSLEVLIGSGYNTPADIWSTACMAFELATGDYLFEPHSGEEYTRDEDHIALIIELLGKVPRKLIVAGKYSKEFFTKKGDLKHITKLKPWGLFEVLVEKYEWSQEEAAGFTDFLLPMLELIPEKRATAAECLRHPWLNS
Sequence of Mitogen-activated protein kinase 3 (Homo sapiens) (P27361 whole entry): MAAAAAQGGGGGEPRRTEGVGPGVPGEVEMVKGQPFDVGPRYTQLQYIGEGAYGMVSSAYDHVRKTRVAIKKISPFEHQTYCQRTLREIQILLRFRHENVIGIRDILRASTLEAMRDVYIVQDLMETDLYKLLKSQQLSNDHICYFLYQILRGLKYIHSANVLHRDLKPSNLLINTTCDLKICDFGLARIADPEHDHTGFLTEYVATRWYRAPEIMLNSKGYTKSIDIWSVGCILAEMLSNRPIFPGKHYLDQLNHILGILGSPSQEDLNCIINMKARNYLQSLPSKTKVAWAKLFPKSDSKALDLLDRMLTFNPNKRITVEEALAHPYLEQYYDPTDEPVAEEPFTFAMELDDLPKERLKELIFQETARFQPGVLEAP
Sequence of Phosphatidylinositol 4,5-bisphosphate 3-kinase catalytic subunit alpha isoform (Homo sapiens) (P42336 whole entry, canonical isoform): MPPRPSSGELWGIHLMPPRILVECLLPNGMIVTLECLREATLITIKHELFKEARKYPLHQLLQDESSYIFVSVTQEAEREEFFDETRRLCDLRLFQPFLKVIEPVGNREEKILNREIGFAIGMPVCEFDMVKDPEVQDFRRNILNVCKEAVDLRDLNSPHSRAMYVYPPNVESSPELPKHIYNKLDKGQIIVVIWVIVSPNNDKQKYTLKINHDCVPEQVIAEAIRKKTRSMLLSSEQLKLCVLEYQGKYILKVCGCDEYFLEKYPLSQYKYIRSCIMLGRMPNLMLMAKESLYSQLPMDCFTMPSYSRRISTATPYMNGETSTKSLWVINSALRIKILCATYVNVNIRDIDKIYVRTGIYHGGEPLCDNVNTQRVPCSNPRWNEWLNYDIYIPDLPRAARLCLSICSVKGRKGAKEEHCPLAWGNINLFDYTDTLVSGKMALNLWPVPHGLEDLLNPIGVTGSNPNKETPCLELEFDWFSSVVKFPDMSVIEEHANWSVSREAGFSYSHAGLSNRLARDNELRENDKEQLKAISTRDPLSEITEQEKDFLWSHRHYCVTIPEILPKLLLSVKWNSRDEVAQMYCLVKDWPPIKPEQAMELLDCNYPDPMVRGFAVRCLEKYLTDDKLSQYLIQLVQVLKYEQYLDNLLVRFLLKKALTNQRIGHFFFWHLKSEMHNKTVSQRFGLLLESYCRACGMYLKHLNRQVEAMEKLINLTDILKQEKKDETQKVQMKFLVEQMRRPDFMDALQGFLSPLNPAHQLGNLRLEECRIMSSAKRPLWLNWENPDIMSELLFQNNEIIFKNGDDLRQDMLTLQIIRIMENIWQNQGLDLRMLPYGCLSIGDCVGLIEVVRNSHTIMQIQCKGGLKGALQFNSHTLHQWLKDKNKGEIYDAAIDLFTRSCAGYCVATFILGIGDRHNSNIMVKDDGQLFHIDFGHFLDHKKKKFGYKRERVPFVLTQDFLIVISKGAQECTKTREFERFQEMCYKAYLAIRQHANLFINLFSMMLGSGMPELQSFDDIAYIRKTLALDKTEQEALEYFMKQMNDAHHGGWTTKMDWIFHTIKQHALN
Sequence of Mitogen-activated protein kinase 11 (Homo sapiens) (Q15759 whole entry): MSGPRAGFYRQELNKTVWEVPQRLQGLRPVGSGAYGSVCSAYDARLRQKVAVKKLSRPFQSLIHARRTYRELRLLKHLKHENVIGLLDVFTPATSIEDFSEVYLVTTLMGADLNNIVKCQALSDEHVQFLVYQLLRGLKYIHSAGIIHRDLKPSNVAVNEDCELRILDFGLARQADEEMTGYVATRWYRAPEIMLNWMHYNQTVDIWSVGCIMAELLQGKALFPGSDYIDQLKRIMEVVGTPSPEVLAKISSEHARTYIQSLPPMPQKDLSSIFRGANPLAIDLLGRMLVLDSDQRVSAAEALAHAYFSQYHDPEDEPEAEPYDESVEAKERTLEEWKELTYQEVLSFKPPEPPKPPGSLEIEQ
Sequence of Mitogen-activated protein kinase 14 (Homo sapiens) (Q16539 whole entry): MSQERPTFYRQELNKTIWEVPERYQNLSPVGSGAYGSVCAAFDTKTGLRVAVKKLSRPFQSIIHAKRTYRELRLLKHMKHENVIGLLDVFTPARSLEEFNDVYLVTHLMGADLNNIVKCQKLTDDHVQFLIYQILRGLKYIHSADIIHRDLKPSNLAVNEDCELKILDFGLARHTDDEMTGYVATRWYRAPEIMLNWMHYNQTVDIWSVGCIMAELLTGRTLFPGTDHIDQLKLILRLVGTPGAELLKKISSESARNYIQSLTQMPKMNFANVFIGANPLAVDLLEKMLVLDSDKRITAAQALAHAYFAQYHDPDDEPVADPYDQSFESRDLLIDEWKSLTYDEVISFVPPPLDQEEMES
Sequence of Phosphatidylinositol 4-kinase beta (Homo sapiens) (Q9UBF8 2-816 limits assumed): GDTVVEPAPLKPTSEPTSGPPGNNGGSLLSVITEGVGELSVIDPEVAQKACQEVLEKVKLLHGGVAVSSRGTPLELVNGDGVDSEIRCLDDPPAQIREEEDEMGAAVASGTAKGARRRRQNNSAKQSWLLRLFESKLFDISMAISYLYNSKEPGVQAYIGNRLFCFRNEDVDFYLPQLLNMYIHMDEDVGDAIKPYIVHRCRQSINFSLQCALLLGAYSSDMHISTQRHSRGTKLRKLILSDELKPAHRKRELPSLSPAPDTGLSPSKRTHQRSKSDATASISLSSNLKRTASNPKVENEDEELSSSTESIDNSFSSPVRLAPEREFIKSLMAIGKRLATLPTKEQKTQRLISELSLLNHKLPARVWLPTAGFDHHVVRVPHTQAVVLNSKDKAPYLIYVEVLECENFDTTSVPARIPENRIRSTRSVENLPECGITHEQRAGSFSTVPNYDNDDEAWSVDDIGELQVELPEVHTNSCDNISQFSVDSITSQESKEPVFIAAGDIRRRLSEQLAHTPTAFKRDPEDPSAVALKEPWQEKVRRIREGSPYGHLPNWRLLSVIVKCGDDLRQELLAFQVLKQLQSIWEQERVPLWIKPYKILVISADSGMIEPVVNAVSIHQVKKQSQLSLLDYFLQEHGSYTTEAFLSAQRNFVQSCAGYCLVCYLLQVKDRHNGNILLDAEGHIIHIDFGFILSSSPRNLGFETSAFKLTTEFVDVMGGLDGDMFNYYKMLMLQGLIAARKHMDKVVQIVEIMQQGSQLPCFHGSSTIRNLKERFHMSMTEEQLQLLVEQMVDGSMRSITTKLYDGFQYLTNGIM
Sequence of SRSF protein kinase 3 (Homo sapiens) (Q9UPE1 whole entry): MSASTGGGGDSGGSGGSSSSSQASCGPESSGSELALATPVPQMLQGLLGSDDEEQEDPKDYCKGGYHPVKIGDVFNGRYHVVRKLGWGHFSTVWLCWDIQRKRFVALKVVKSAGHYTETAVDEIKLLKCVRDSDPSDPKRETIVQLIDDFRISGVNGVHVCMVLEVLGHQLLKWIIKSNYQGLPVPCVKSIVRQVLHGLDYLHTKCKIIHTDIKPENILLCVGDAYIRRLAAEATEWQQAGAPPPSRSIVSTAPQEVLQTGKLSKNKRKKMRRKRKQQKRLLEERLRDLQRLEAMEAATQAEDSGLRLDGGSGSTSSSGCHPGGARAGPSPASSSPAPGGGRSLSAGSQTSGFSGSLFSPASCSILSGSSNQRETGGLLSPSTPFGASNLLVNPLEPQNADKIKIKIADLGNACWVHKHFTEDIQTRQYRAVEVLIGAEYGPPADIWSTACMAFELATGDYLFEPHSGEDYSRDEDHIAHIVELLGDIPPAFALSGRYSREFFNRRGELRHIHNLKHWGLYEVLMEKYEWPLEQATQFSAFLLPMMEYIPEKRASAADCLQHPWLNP

Row | Structure (SMILES) | inhibition [1] [%] | inhibition [2] [%] | inhibition [3] [%] | inhibition [4] [%] | inhibition [5] [%] | inhibition [6] [%] | inhibition [7] [%] | inhibition [8] [%] | inhibition [9] [%] | inhibition [10] [%] | inhibition [11] [%] | inhibition [12] [%] | inhibition [13] [%] | inhibition [14] [%] | inhibition [15] [%] | inhibition [16] [%] | inhibition [17] [%] | inhibition [18] [%] | inhibition [19] [%] | inhibition [20] [%]
1 | Fc1cccc(COc2ccc(Nc3ncncc3C#Cc3ccccc3)cc2Cl)c1 | 5.53 | -0.87 | 0.58 | 6.33 | 11.6 | 3.77 | 8.28 | -1.02 | 3.79 | 2.17 | 2.58 | -0.38 | 3.43 | 3.88 | 2.67 | 1.53 | 1.09 | 1.02 | -1.52 | 1.58
2 | CCN1CCC(C(=O)Nc2n[nH]c3nnc(-c4cccc(F)c4F)cc23)CC1 | -0.23 | -0.64 | -0.52 | -0.33 | -0.72 | 0.08 | 0.51 | -1.52 | -2.25 | -0.79 | -1.22 | -1.43 | 0.92 | -1.4 | -2.49 | -3.18 | -0.47 | 0.1 | -1.04 | 0.46
3 | CNC(=O)c1ncccc1Nc1nc(Nc2cc3c(cc2OC)CCCN3C(=O)CN(C)C)nc2[nH]ccc12 | 1.38 | 0.37 | 0.84 | 4.75 | 8.76 | 4.41 | 4.4 | 8.55 | 5.64 | 1.94 | 2.94 | -1.98 | -0.43 | 3.55 | 1.58 | 1.46 | 4.15 | -2.24 | 1.56 | 3.95
4 | CN(c1ccc(NC(=O)NCCN2CCOCC2)cc1)c1ccnc(Nc2ccc(CS(C)(=O)=O)cc2)n1 | 3.72 | 0.77 | 2.7 | 0.79 | 5.83 | 4.13 | 6.58 | 1.11 | 3.21 | 0.47 | 1.28 | 0.25 | 2.58 | 1.92 | 2.04 | -0.08 | 0.81 | 4.11 | 4.4 | 0.08
5 | CCOc1ccc2c(-c3ccnc(Nc4cc(OC)cc(C(F)(F)F)c4)n3)cnn2n1 | 2.27 | -0.03 | -0.23 | 8.65 | 2.85 | -0.59 | 1.71 | 0.55 | 2.07 | 3.42 | 1.08 | -1.1 | -0.9 | -0.03 | 5.25 | -1.72 | 10.2 | 3.54 | -4.92 | -3.8
6 | CN1CCC(n2cnc(-c3ccc(F)cc3)c2-c2ccnc(NCCO)n2)CC1 | 6.51 | -0.9 | 1.7 | 66.3 | 86.3 | 12.9 | 52.5 | 2.89 | 4.31 | 3.94 | 3.15 | -1.01 | 3.27 | 3.91 | 2.41 | 1.87 | 2.25 | -3.16 | 4.51 | 9.04
7 | Cc1cc(O)cc(C)c1/C=C/c1cncc(C(=O)OC(C)(C)C)c1 | 5.66 | -1.96 | -3.77 | 5.49 | 6.26 | 1.86 | 5.95 | 2.17 | 1.43 | 2.88 | 1.7 | -1.51 | 0.59 | 5.51 | 7.91 | 5.19 | 6.21 | 1.7 | 3.49 | 2.8
8 | COc1cccc(-n2ncc3c(N/N=C/c4ccc(C(=O)NCCN(C)C)cc4)ncnc32)c1 | 2.75 | 1.28 | 0.91 | 2.36 | 11.8 | 0.2 | 3.19 | 3.46 | 23.5 | 4.06 | 4.67 | -1.63 | -2.59 | 2.48 | 20.2 | 4.52 | 16.3 | -3.13 | 5.75 | 5.89
9 | Cc1cc(O)cc(C)c1/C=C/c1cncc(C(N)=O)c1 | 2.77 | 1.7 | 1.04 | 4.9 | 6.5 | 0.52 | 0.8 | 2.3 | 1.36 | 1.1 | 1.72 | -2.4 | -0.6 | 0.88 | 3.67 | 0.87 | 2.16 | 0.44 | -1.46 | -0.95
10 | NS(=O)(=O)c1ccc(N/N=C2\C(=O)Nc3ccc(C(=O)NCc4ccncc4)cc32)cc1 | 26.3 | -1.39 | 2.17 | 6.35 | 6.05 | 4.53 | 9.75 | 1.65 | 4.79 | -1.11 | 2.56 | -1.11 | 2.06 | 0.9 | 0.8 | 0.21 | 0.37 | -0.51 | -0.17 | -0.37
11 | CCCNc1cccc(-n2ncc3c(N/N=C/c4ccncc4)ncnc32)c1 | 3.62 | -0.81 | 0.97 | 1.81 | 7.62 | 4.76 | 25.5 | 0.94 | 3.1 | 0.51 | 0.33 | 0.43 | 3.51 | 1.36 | 3.81 | 3.31 | 14.7 | 5.69 | 4.32 | 0.21
12 | O=C(O[C@H]1CN[C@H](C#Cc2cc3ncnc(Nc4ccc(OCc5cccc(F)c5)c(Cl)c4)c3s2)C1)N1CCOCC1 | 5.48 | -1.6 | -1.95 | 3.55 | 7.34 | 5.95 | 5.11 | 1.84 | 6.02 | 3.76 | 3.47 | -2 | 0.44 | 4.94 | 26.9 | 3.37 | 15.8 | -0.81 | 1.44 | 0.99
13 | NC(=O)c1ccc2c(-c3ccnc(NCCCO)n3)c(-c3ccc(F)cc3)nn2c1 | 8.87 | 1.36 | 1.23 | 74.9 | 86.4 | 49.5 | 68.7 | 1.5 | 6.27 | 2.09 | 3.04 | -2.08 | -2.11 | 2.83 | 6.09 | 2.78 | 6.2 | -2.18 | 3.6 | -2.85
